Reference: PubChem BioAssay (NCI)
About 79,000 compounds went through this panel and 15% of them were active in at least one assay; those are over-represented in the sample as a whole. Calls of active or inactive are those of the source. No stated cut-off is given here; in the data, active means growth inhibition above about 70%; inactive means the rest.

Tests used:
[1] = NCI Yeast Anticancer Drug Screen. Data for the rad52 strain (AID 147);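 further: 0% = growth of vehicle-treated control cultures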; conditions: S. cerevisiae rad52 mutant growth inhibition, stronger effect = higher value
In short: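 The repair-mutant yeast strain was incubated with compounds, then growth was read and inhibition derived relative to vehicle.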

[2] = NCI Yeast Anticancer Drug Screen. Data for the wt1 strain (AID 149);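 further: 0% = growth of vehicle-treated wt1 cultures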; conditions: S. cerevisiae wt1 strain (SPY 50644) growth inhibition, stronger effect = higher value
In short: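 The wt1 strain was treated with compounds, and growth was compared with vehicle-treated cultures to give inhibition.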

[3] = NCI Yeast Anticancer Drug Screen. Data for the rad50EPP+ strain (AID 151);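 further: 0% = growth of vehicle-treated control cultures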; conditions: S. cerevisiae rad50 mutant strain, stronger effect = higher value
In short: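 Vehicle-normalised growth inhibition; rad50EPP+ yeast strain, altered in DNA damage repair, compound-treated.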

[4] = NCI Yeast Anticancer Drug Screen. Data for the mgt1 strain (AID 153); conditions: S. cerevisiae mgt1 mutant growth inhibition, stronger effect = higher value
In short: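 Vehicle-normalized growth inhibition is determined in mgt1 yeast, a strain selected for a defined alteration in DNA repair or cell cycle control.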

[5] = NCI Yeast Anticancer Drug Screen. Data for the rad50 strain (AID 155);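 further: 0% = growth of vehicle-only cultures of the same strain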; conditions: S. cerevisiae rad50 strain growth inhibition, stronger effect = higher value
In short: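 Cells are treated with compound, grown, and their growth is then scored against vehicle-only cultures of the same repair-deficient yeast strain.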

[6] = NCI Yeast Anticancer Drug Screen. Data for the mec2-1 strain (AID 157); conditions: S. cerevisiae mec2-1 strain, stronger effect = higher value
In short: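 Mutant yeast (mec2-1) grown with compound; growth inhibition relative to vehicle control reported.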

[7] = NCI Yeast Anticancer Drug Screen. Data for the rad14 strain (AID 159);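 further: 0% = growth of vehicle-treated control cultures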; conditions: S. cerevisiae rad14 strain growth inhibition, stronger effect = higher value
In short: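 Readout: yeast growth inhibition, referenced to vehicle-only cultures. Strain bears a defined alteration in DNA damage repair.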

[8] = NCI Yeast Anticancer Drug Screen. Data for the sgs1 mgt1 strain (AID 161);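 further: 0% = growth of cultures given vehicle only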; conditions: S. cerevisiae sgs1 mgt1 strain, stronger effect = higher value
In short: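 Compounds are added to genetically altered yeast, and growth is compared with cultures given vehicle alone to give percent inhibition.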

[9] = NCI Yeast Anticancer Drug Screen. Data for the CLN2oe strain (AID 163);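 further: 0% = growth of vehicle-only control cultures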; conditions: S. cerevisiae CLN2oe strain, stronger effect = higher value
In short: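 Compounds are applied to yeast harbouring a defined cell-cycle control change; reduced growth compared with vehicle-treated controls gives the value.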

[10] = NCI Yeast Anticancer Drug Screen. Data for the cln2 rad14 strain (AID 165);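 further: 0% = growth equal to vehicle treated cultures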; conditions: S. cerevisiae cln2 rad14 strain, stronger effect = higher value
In short: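 Readout is yeast growth inhibition versus vehicle-treated controls, using a strain with cln2 and rad14 alterations exposed to compound.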

[11] = NCI Yeast Anticancer Drug Screen. Data for the bub3 strain (AID 167); conditions: S. cerevisiae bub3 mutant strain, stronger effect = higher value
In short: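 Part of a panel of yeast mutants defective in DNA damage repair or cell cycle regulation. Each strain is grown with compound, and inhibition is calculated relative to solvent-treated cultures.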

[12] = NCI Yeast Anticancer Drug Screen. Data for the wt2 strain (AID 169);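 further: 0% = growth of vehicle-treated yeast cultures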; conditions: S. cerevisiae wt2 strain growth inhibition, stronger effect = higher value
In short: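 Against vehicle-treated controls, the growth of yeast exposed to each compound was compared, and the inhibition was recorded.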

[13] = NCI Yeast Anticancer Drug Screen. Data for the mlh1 strain (AID 171);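 further: 0% = growth of vehicle-treated control cultures of the same strain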; conditions: S. cerevisiae mlh1 strain growth inhibition, stronger effect = higher value
In short: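 Measured: yeast growth. Reference: vehicle-treated controls. Organism: strain with a defined alteration affecting DNA damage repair or cell cycle control, treated with compound.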

[14] = NCI Yeast Anticancer Drug Screen. Data for the sgs1 strain (AID 173);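 further: 0% = growth of vehicle-only control cultures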; conditions: S. cerevisiae sgs1 mutant, stronger effect = higher value
In short: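 Each compound was added to cultures of the altered yeast strain. Growth was recorded, and inhibition was derived by comparison with vehicle controls.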

[15] = NCI Yeast Anticancer Drug Screen. Data for the mlh1 rad18 strain (AID 175); conditions: S. cerevisiae mlh1 rad18 strain growth inhibition, stronger effect = higher value
In short: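 Genetically defined yeast (DNA repair-deficient) exposed to compounds; growth inhibition determined relative to vehicle.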

[16] = NCI Yeast Anticancer Drug Screen. Data for the rad18 strain (AID 177); conditions: S. cerevisiae rad18 mutant growth inhibition, stronger effect = higher value
In short: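 Vehicle-treated cultures served as the baseline for scoring compound-induced growth inhibition in DNA-repair-mutant yeast.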

[17] = at 5.0 µM (retest, dose inferred, filed as 0.5)
[18] = at 50.0 µM (retest, dose inferred, filed as 5.0)

Measured: growth inhibition

CCOc1c(N=Nc2ccccc2OC)c(C)nn1C(=S)S
inactive: [1]; at 1.2 µM 0% | [1]; at 3.7 µM 3% | [1]; at 11.0 µM 11% | [1]; at 33.0 µM 39% | [2]; at 1.2 µM -1% | [2]; at 3.7 µM 1% | [2]; at 11.0 µM 4% | [2]; at 33.0 µM 17% | [2]; at 100.0 µM 52% | [3]; at 1.2 µM 2% | [3]; at 3.7 µM 14% | [3]; at 11.0 µM 26% | [3]; at 33.0 µM 54% | [4]; at 1.2 µM -2% | [4]; at 3.7 µM 1% | [4]; at 11.0 µM 3% | [4]; at 33.0 µM 18% | [5]; at 1.2 µM -1% | [5]; at 3.7 µM -1% | [5]; [17] -2% | [5]; at 11.0 µM 8% | [5]; at 33.0 µM 22% | [5]; [18] 36% | [5]; at 100.0 µM 65% | [6]; at 1.2 µM -1% | [6]; at 3.7 µM 0% | [6]; [17] -7% | [6]; at 11.0 µM 2% | [6]; at 33.0 µM 19% | [6]; [18] 4% | [6]; at 100.0 µM 60% | [7]; at 1.2 µM 4% | [7]; at 3.7 µM -1% | [7]; at 11.0 µM 4% | [7]; at 33.0 µM 4% | [8]; [17] 4% | [8]; [18] 49% | [9]; at 1.2 µM -6% | [9]; at 3.7 µM 0% | [9]; at 11.0 µM -3% | [9]; at 33.0 µM 7% | [9]; at 100.0 µM 59% | [10]; [17] -45% | [10]; [18] 4% | [11]; at 1.2 µM -7% | [11]; at 3.7 µM -1% | [11]; [17] -25% | [11]; at 11.0 µM 15% | [11]; at 33.0 µM 34% | [11]; [18] 50% | [11]; at 100.0 µM 67% | [12]; at 1.2 µM 0% | [12]; at 3.7 µM 3% | [12]; at 11.0 µM 10% | [12]; at 33.0 µM 32% | [13]; at 1.2 µM -3% | [13]; at 3.7 µM 0% | [13]; at 11.0 µM 4% | [13]; at 33.0 µM 4% | [13]; at 100.0 µM 65% | [14]; at 1.2 µM -1% | [14]; at 3.7 µM 3% | [14]; at 11.0 µM 14% | [14]; at 33.0 µM 45% | [15]; [17] -30% | [15]; [18] 56% | [16]; at 1.2 µM -11% | [16]; at 3.7 µM -3% | [16]; at 11.0 µM 4% | [16]; at 33.0 µM 32%
active: [1]; at 100.0 µM 79% | [3]; at 100.0 µM 79% | [4]; at 100.0 µM 74% | [5]; at 50.0 µM 98.5% | [6]; at 50.0 µM 97.8% | [7]; at 100.0 µM 78% | [8]; at 50.0 µM 97.7% | [10]; at 50.0 µM 98% | [11]; at 50.0 µM 98% | [12]; at 100.0 µM 75% | [14]; at 100.0 µM 86% | [15]; at 50.0 µM 98.3% | [16]; at 100.0 µM 70%

CNC(=O)OCc1c(COC(=O)NC)c(-c2ccc(Cl)cc2)n2c1CCC2
active: [2]; at 100.0 µM 84% | [4]; at 100.0 µM 98% | [5]; at 100.0 µM 97% | [6]; at 100.0 µM 87% | [7]; at 100.0 µM 98% | [9]; at 100.0 µM 94% | [10]; at 50.0 µM 84% | [11]; at 100.0 µM 94% | [12]; at 100.0 µM 97% | [13]; at 100.0 µM 98% | [14]; at 100.0 µM 89% | [15]; at 50.0 µM 74.3% | [16]; at 100.0 µM 97%
inactive: [1]; at 1.2 µM -19% | [1]; at 3.7 µM -31% | [1]; at 11.0 µM -28% | [1]; at 33.0 µM -22% | [1]; at 100.0 µM 69% | [2]; at 1.2 µM -37% | [2]; at 3.7 µM -31% | [2]; at 11.0 µM -43% | [2]; at 33.0 µM -47% | [3]; at 1.2 µM -21% | [3]; at 3.7 µM -23% | [3]; at 11.0 µM -16% | [3]; at 33.0 µM -25% | [3]; at 100.0 µM -26% | [4]; at 1.2 µM -47% | [4]; at 3.7 µM -55% | [4]; at 11.0 µM -49% | [4]; at 33.0 µM -17% | [5]; at 1.2 µM -34% | [5]; at 3.7 µM -42% | [5]; [17] 21% | [5]; at 11.0 µM -40% | [5]; at 33.0 µM -30% | [5]; [18] 11% | [5]; at 50.0 µM 56.3% | [6]; at 1.2 µM -55% | [6]; at 3.7 µM -41% | [6]; [17] 0% | [6]; at 11.0 µM -37% | [6]; at 33.0 µM -36% | [6]; [18] 6% | [6]; at 50.0 µM 44.7% | [7]; at 1.2 µM -34% | [7]; at 3.7 µM -31% | [7]; at 11.0 µM -39% | [7]; at 33.0 µM 2% | [8]; [17] 33% | [8]; [18] 69% | [8]; at 50.0 µM 57.5% | [9]; at 1.2 µM -21% | [9]; at 3.7 µM -1% | [9]; at 11.0 µM -9% | [9]; at 33.0 µM -6% | [10]; [17] 30% | [10]; [18] 38% | [11]; at 1.2 µM -53% | [11]; at 3.7 µM -69% | [11]; [17] 36% | [11]; at 11.0 µM -55% | [11]; at 33.0 µM -17% | [11]; [18] 33% | [11]; at 50.0 µM 23% | [12]; at 1.2 µM -31% | [12]; at 3.7 µM -11% | [12]; at 11.0 µM -26% | [12]; at 33.0 µM -10% | [13]; at 1.2 µM -61% | [13]; at 3.7 µM -93% | [13]; at 11.0 µM -67% | [13]; at 33.0 µM 10% | [14]; at 1.2 µM -11% | [14]; at 3.7 µM -28% | [14]; at 11.0 µM -41% | [14]; at 33.0 µM -23% | [15]; [17] 4% | [15]; [18] 5% | [16]; at 1.2 µM -28% | [16]; at 3.7 µM -30% | [16]; at 11.0 µM -53% | [16]; at 33.0 µM -42%
